In the library only some 3% were active in any assay of this set; here they are far more common.
TWEAK-Fn14 inh: TWEAK-Fn14 signaling inhibition; 2% of 360,000 active; TWEAK-stimulated Fn14 reporter cells, luciferase luminescence, 8 h; inhibition, % at 10 µM; in the data active = inhibition above about 50%
MITF act: activators of MITF-driven TRPM1 promoter activity in SK-MEL-5 cells; activation, % at 12.5 µM; SK-MEL-5 TRPM1-promoter luciferase, 24 h; % of positive control, neutral wells = 0; AID 588334; 0.75% of 300,000 active;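 active = mean activation of at least 80% with every replicate also reaching 80%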
EBV LMP1 NFkB: reduces LMP1-driven NF-kappaB luciferase signal; LMP1-induced NF-kappaB luciferase reporter cells, luminescence; inhibition, % at 12.5 µM; 0.69% of 350,000 active; AID 504558; in the data active = inhibition above about 41%
TRPM1 prom inh: reduces MITF-dependent TRPM1 promoter luciferase signal | SK-MEL-5 TRPM1 promoter luciferase, 24 h | inhibition, % at 12.5 µM | 0.83% of 330,000 active | AID 488899;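 active = mean inhibition across replicates of 60% or more, whatever share of single replicates reaches that level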
TROY signal inh: TROY signaling inhibition; Q293 LMP1-TROYcd NF-kB luciferase reporter, 4 h; inhibition, % at 10 µM; 0.98% of 360,000 active;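 active = compounds whose plate-normalised and pattern-corrected inhibition of the luciferase reporter signal at the single screening dose is 50% or more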
LGR2 inh: Drosophila LGR2 receptor signaling inhibition; HEK293 LGR2, CRE-luciferase, bursicon-stimulated, 4 h; inhibition, % at 9.99 µM; 0.35% of 380,000 active;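 active = drop in luminescence signal, shown as inhibition above about 50% in the replicate tests, limit read from the data, passing the limit was not always enough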;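 also: agonist challenge used bursicon conditioned medium at about half maximal strength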
Numbers stand for hits; . = inactive; ? = inconclusive; / = not tested or not shown; ! = not confirmed by another sample.

SMILES	TWEAK-Fn14 inh	MITF act	EBV LMP1 NFkB	TRPM1 prom inh	TROY signal inh	LGR2 inh
O=[N+]([O-])c1ccccc1Nc1c2ccccc2nc2ccccc12	.	.	.	.	.	.
CC(=O)C1=C(O)C(=O)N(CCC(=O)O)C1c1ccccc1Cl (centres undefined)	59	.	.	.	.	/
CC(C)N1CCc2c(sc(NC(=O)c3ccc([N+](=O)[O-])o3)c2C(N)=O)C1	.	.	.	94	.	.
CCC(C)n1ncn(-c2ccc(N3CCN(c4ccc(O)cc4)CC3)cc2)c1=O (centres undefined)	.	.	.	.	.	.
CNC[C@H]1OCCCC[C@H](C)Oc2ccc(NS(=O)(=O)c3ccc(Cl)cc3)cc2C(=O)N([C@H](C)CO)C[C@@H]1C	/	/	/	/	/	.
COc1ccc(-c2ccccc2[C@H]2[C@@H](C#N)N(C(=O)C3CCCCC3)[C@H]2CO)cc1	/	/	/	/	/	.
CCc1c(C(=O)Nc2ccc(C)c(C)c2)[nH]c(C)c1C(C)=O	.	88	.	.	.	.
OCCCNc1ncnc2c1cnn2-c1ccc(Cl)cc1	68	.	.	.	.	.
O=C1C(C=Nc2ccc(F)cc2)=C(O)c2ccccc21	80	.	.	.	.	.
CC1CCC(C(C)C)C(OC(=O)Cn2c(-c3ccc(Br)cc3)[n+](C)c3ccccc32)C1 (centres undefined)	55.9!	.	.	90.7	.	77.8
Cc1cc(=O)oc2ccc(OC(=O)c3cccc(S(=O)(=O)N4CCOCC4)c3)cc12	101	.	.	.	.	.
COc1ccc(CN2C3CCCC2CC(NC(=O)Nc2ccccc2C)C3)cc1 (centres undefined)	62	.	.	.	.	/
CCCc1cc(=O)oc2cc(C)cc(OCC(=O)Nc3ccccn3)c12	.	.	.	.	.	.
C[C@H](O)C#Cc1cnc2c(c1)C(=O)N([C@@H](C)CO)C[C@H](C)[C@H](CN(C)C(=O)CC1CC1)O2	/	/	/	/	/	.
CCCCCCCCCCCC1=C(O)C(=O)C=C(O)C1=O	.	.	.	.	.	/
O=C(C[C@@H]1C[C@@H]2c3cc(NC(=O)Nc4ccccc4)ccc3O[C@@H]2[C@@H](CO)O1)NCc1cccc(F)c1	/	/	/	/	/	.
O=C(CN(c1ccc(Br)cc1)S(=O)(=O)c1ccc(Cl)c([N+](=O)[O-])c1)NCC1CCCO1 (centres undefined)	55	.	.	85	.	.
CC(=O)c1sc(Nc2ccccc2)nc1C	.	/	/	/	.	.
Cc1ccccc1N(C(=O)c1snc(C(N)=O)c1N)C(C)C(=O)NC1CCCCC1 (centres undefined)	.	.	.	.	.	.
COc1ccccc1-c1cc(C(F)(F)F)nc(S(=O)(=O)CCCC(=O)N2CCOCC2)n1	.	/	.	80	58	/
O=C(C[C@H]1C=C[C@@H](NC(=O)Nc2cc(F)ccc2F)[C@H](CO)O1)NCc1ccc2c(c1)OCO2	/	/	/	/	/	.
Clc1ccc(/C=N/Nc2ncnc3nc[nH]c23)cc1	.	187	.	.	.	.
C[C@H]1CN([C@@H](C)CO)C(=O)c2cc(-c3cccnc3)cnc2O[C@H]1CN(C)Cc1ccccc1	/	/	/	/	/	.
Cc1ccc(NS(=O)(=O)c2ccc(-c3cnc(C4CC4)o3)cc2)c(C)c1	.	.	.	.	.	.
N#Cc1c(-c2ccc(Cl)cc2)n(O)c2ccccc12	64	.	.	.	.	/
SMILES	TWEAK-Fn14 inh	MITF act	EBV LMP1 NFkB	TRPM1 prom inh	TROY signal inh	LGR2 inh
Cc1ccc(/C=N/Nc2ncnc3nc[nH]c23)cc1	.	.	.	.	.	.
CCOc1ccc(OCC(=O)Nc2nccs2)cc1	84.9	.	42.9	.	64.7	/
CC(C)CC(=O)N/C(N)=N/c1nc2ccccc2o1	.	85.5	.	.	.	.
CCOC(=O)/C(=C/c1ccc(OC(F)F)cc1)C1=Nn2c(nnc2-c2ccc(Cl)cc2)SC1	107	.	.	95	91	/
CCCOc1ccc(C(=O)Nc2ccc(Cl)cn2)cc1	57	.	.	.	.	.
COC(=O)c1cn[nH]c1NC(=S)Nc1ccc(C)cc1Cl	66	.	.	.	73	/
O=C(c1ccc2c(c1)C(=O)N(CCCO)C2=O)c1ccc2c(c1)C(=O)N(CCCO)C2=O	.	/	.	.	.	.
CC(C)c1ccc(CNc2nnnn2C)cc1	.	/	.	/	.	.
CC(=O)c1c(C)[nH]c(C(=O)NCc2ccccc2F)c1C	54.3	.	.	.	.	.
CN1C(=O)/C(=C\c2ccc(N(C)C)cc2)OC1=S	.	/	.	.	.	.
CCCN1C[C@H](C)[C@@H](OC)CN(C)C(=O)c2cc(NC(=O)c3cnccn3)ccc2OC[C@@H]1C	/	/	/	/	/	.
CN(C)CC(=O)Nc1ccc2c(c1)[C@@H]1C[C@H](CC(=O)N3CCCCC3)O[C@@H](CO)[C@@H]1O2	/	/	/	/	/	.
O=C1C(C=NCc2cccnc2)=C(O)c2ccccc21	.	.	62	.	52	/
O=C(Nc1nc(-c2ccc(S(=O)(=O)N3CCOCC3)cc2)cs1)c1ccccc1	85.4	.	.	.	53.1	?
COCCOC(=O)C1=C(C)NC(SCC(=O)NC(C)(C)C)=C(C#N)C1c1ccco1 (centres undefined)	.	.	.	.	.	/
C[C@H](CO)N1C[C@H](C)[C@H](CN(C)C(=O)Nc2ccc3c(c2)OCO3)OCCCC[C@H](C)Oc2ccc(NC(=O)c3ccccc3)cc2C1=O	/	/	/	/	/	.
O=C(CCS(=O)(=O)c1ccccc1)NC12CC3CC(CC(C3)C1)C2	.	97	.	.	.	/
Nc1ncccc1OCc1ccc(Br)cc1	.	101.9	.	.	.	.
O=C(O)c1ccc(-c2cccc([N+](=O)[O-])c2)o1	.	.	.	.	.	.
O=C(C[C@H]1C=C[C@@H](NC(=O)C2CC2)[C@@H](CO)O1)NCCCN1CCOCC1	/	/	/	/	/	.
CCCCCCC#Cc1ccc2c(c1)COc1c3ccccc3nn1-2	.	84	.	.	.	.
O=C1Nc2ccccc2C1=Nc1ccccc1-c1ccccc1	.	.	78	.	.	.
Cc1noc(C)c1NC(=O)Nc1ccc2c(c1)C(=O)N([C@@H](C)CO)C[C@@H](C)[C@H](CN(C)C(=O)CCCN(C)C)OCCCC[C@@H](C)O2	/	/	/	/	/	.
c1coc(-c2ccc3nncn3c2)c1	.	/	/	/	.	.
C/C(=N/Nc1ccccc1[N+](=O)[O-])c1ccc([N+](=O)[O-])cc1	.	.	.	.	50.7	.
O=C(C[C@H]1C[C@H]2c3cc(NC(=O)CC4CC4)ccc3O[C@H]2[C@@H](CO)O1)NCC(F)(F)F	/	/	/	/	/	.
CC(=O)OCn1ncc(N2CCOCC2)c(Br)c1=O	.	.	.	.	.	.
COc1ccc2cc1Oc1ccc(cc1)C[C@H]1c3cc(c(OC)cc3CCN1C)Oc1c(OC)c(OC)cc3c1[C@H](C2)N(C)CC3	.	.	.	95	.	/
O=C(/C=C/Nc1ccccc1Br)c1ccccn1	104	.	74	76	84	/

Screening results from PubChem BioAssay.
